In PubChem BioAssay (NCI):
About 79,000 compounds went through this panel and 15% of them were active in at least one assay; those are over-represented in the sample as a whole. Activity calls are given as the source filed them. Rule as the data show it: active = growth inhibition above about 70%; inactive = the rest.

What was measured:
[1] = NCI Yeast Anticancer Drug Screen. Data for the rad50 strain (AID 155);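 also: 0% = growth of vehicle-only cultures of the same strain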; conditions: S. cerevisiae rad50 strain growth inhibition; at 50.0 µM; hits give high values
Summary of the method: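 Genetically altered yeast (DNA repair pathway); compound treatment; growth inhibition vs vehicle ctrl.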

[2] = NCI Yeast Anticancer Drug Screen. Data for the mec2-1 strain (AID 157); conditions: S. cerevisiae mec2-1 strain, at 50.0 µM, hits give high values
Summary of the method: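 Readout is yeast growth inhibition, normalised to vehicle-treated controls, in the mec2-1 strain exposed to compound.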

[3] = NCI Yeast Anticancer Drug Screen. Data for the sgs1 mgt1 strain (AID 161);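 also: 0% = growth of cultures given vehicle only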; conditions: S. cerevisiae sgs1 mgt1 strain, at 50.0 µM, hits give high values
Summary of the method: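 Compounds are added to genetically altered yeast, and growth is compared with cultures given vehicle alone to give percent inhibition.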

[4] = NCI Yeast Anticancer Drug Screen. Data for the cln2 rad14 strain (AID 165);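 also: 0% = growth equal to vehicle treated cultures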; conditions: S. cerevisiae cln2 rad14 strain, at 50.0 µM, hits give high values
Summary of the method: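 Relative to vehicle controls, growth inhibition of compound-treated cln2 rad14 yeast was recorded.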

[5] = NCI Yeast Anticancer Drug Screen. Data for the bub3 strain (AID 167); conditions: S. cerevisiae bub3 mutant strain, at 50.0 µM, hits give high values
Summary of the method: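 Yeast carrying a defined mutation is treated with each compound, and growth is compared with that of vehicle-exposed cells to give inhibition.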

[6] = NCI Yeast Anticancer Drug Screen. Data for the mlh1 rad18 strain (AID 175); conditions: S. cerevisiae mlh1 rad18 strain growth inhibition; at 50.0 µM; hits give high values
Summary of the method: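 Test agents were incubated with a yeast strain of defined genotype (DNA damage repair defect). Inhibition of growth was derived by comparison with vehicle-exposed cultures.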

Measured: growth inhibition

CCCc1cc(C(=O)N/N=C/c2ccc([N+](=O)[O-])cc2)c2ccccc2n1
inactive: [1] -28.3% | [2] -3.2% | [3] 0.1% | [4] -40.5% | [5] 9.5% | [6] -2.8%

O=C(O)c1c(Cl)ccc([N+](=O)[O-])c1Cl
inactive: [1] -4.45% | [2] -24.2% | [3] -8.95% | [4] 8.8% | [5] -10.6% | [6] -1.45%

CC(=O)Nc1ccc(C=O)s1
inactive: [1] -0.65% | [2] 6% | [3] -15.4% | [4] -36.2% | [5] 1.65% | [6] -0.4%

COc1cccc(CNc2ncnc3nc[nH]c23)c1
inactive: [1] 16.5% | [2] 1.85% | [3] 14.7% | [4] 4% | [5] -3.85% | [6] 24.6%

CCOC(=O)C(CCc1ccc([N+](=O)[O-])cc1)(CCc1ccc([N+](=O)[O-])cc1)C(=O)OCC
inactive: [1] -8.7% | [2] -16.1% | [3] -7.3% | [4] -29.1% | [5] -0.3% | [6] 6.15%

O=C(/C=C/c1ccccc1)NC(=S)Nc1cc(Cl)ccc1O
inactive: [1] 2.55% | [2] 7.8% | [3] 6.25% | [4] 5.5% | [5] 12.7% | [6] 6.85%

CC(=O)O[C@]12CCCCCC1C1(O)C(O)CCC[C@H]12 (stereo partly drawn)
inactive: [1] -29.4% | [2] -19.9% | [3] -54.8% | [4] 17.6% | [5] -26.1% | [6] -47.3%

COc1cc(-c2cc(-c3cc([N+](=O)[O-])c(/C=N/NC(=O)c4ccncc4)o3)ccc2OC)ccc1C
inactive: [1] 17.5% | [2] 8.2% | [3] -8.1% | [4] 26.9% | [5] 11.2% | [6] 8.3%

CCN1C(=O)CCN(S(=O)(=O)c2ccc(-n3nc(C)cc3C)cc2)C1=S
inactive: [1] -5.55% | [2] -8.45% | [3] -9.15% | [4] -46.4% | [5] 1.7% | [6] -2.3%

CCCCc1ccc(NC(=O)c2cccnc2)cc1
inactive: [1] 3% | [2] 14.4% | [3] 36.5% | [4] 15.2% | [5] -3.4% | [6] 27.6%

CCC(C)OC(=Nc1ccccc1)c1ccccc1 (stereo not drawn)
inactive: [1] -4.05% | [2] 5.95% | [3] -4.5% | [4] 15.7% | [5] -6.7% | [6] 2.4%

Cc1ncc(CSc2ccccc2N)c(CO)c1O
inactive: [1] -10.8% | [2] -10.1% | [3] -22.5% | [4] 48.2% | [5] 5.5% | [6] -4.55%

N#CC12CC=C(c3ccccc3)N=C1NC(c1ccccc1)=CC2 (stereo not drawn)
inactive: [1] -25.9% | [2] -35.5% | [3] -31.7% | [4] -38.4% | [5] -1.65% | [6] -34.1%

CCN(Cc1cc(Cl)cc(C)c1O)Cc1c(O)ccc2ccccc12
active: [1] 99.5% | [2] 99.2% | [3] 99.3% | [4] 99.3% | [5] 98.6% | [6] 99.7%

CC(C)(C)CC(C)(C)NC(=O)CCl
inactive: [1] -6.05% | [2] 2.15% | [3] 2.6% | [4] -4.85% | [5] 10.3% | [6] -5.45%

CCN(CC)c1ccc(N=C2C=C(C(=O)Nc3ccccc3OC)C(=O)c3ccccc32)c(C)c1
inactive: [1] -24.6% | [2] -28.6% | [3] -12.7% | [4] 5.25% | [5] -2.6% | [6] -16.5%

Cc1csc2nc(-c3ccncc3)cn12
inactive: [1] 10.7% | [2] 10.1% | [3] -14% | [4] 1.4% | [5] 37.1% | [6] 23.1%

O=C(O)Cn1cc(I)c(=O)c(I)c1
inactive: [1] -40.4% | [2] -43.7% | [3] -7.2% | [4] 3.15% | [5] -10.3% | [6] -28%

O=C1Nc2ccccc2C1=O
inactive: [1] -0.85% | [2] 11.4% | [3] -31.8% | [4] -22.5% | [5] -12.3% | [6] -50%

C#CC1(O)CCCCCCCCC2(CCCCCCCC1)OCCO2
inactive: [1] -10.7% | [2] -10.8% | [3] -18.2% | [4] 13.7% | [5] -5.85% | [6] 1.25%

N#CCCN1CCCSC1=S
inactive: [1] 6.15% | [2] 17.1% | [3] 4.2% | [4] 4.05% | [5] -3.1% | [6] 1.7%

CCOC(=O)C(NC(C)=O)(C(=O)OCC)C1CCCCC1=O (stereo not drawn)
inactive: [1] -10.8% | [2] 2.65% | [3] -33.4% | [4] -3.4% | [5] -10.8% | [6] -20.5%

CCCCCCCNc1ccc(C(=O)OCC)cc1
inactive: [1] -1.5% | [2] 5.35% | [3] -1.95% | [4] 8.15% | [5] 7.3% | [6] -7.55%

O=[N+]([O-])c1ccccc1S(=O)(=O)NC1c2ccccc2Oc2ccccc21
inactive: [1] 31.9% | [2] 28.3% | [3] 19.4% | [4] 2.75% | [5] -0.8% | [6] 43.6%

Clc1cccc(C2N3CCCCC3[C@@H]3c4[nH]c5ccccc5c4CCN23)c1 (stereo partly drawn)
inactive: [1] -0.75% | [2] -1.85% | [3] -1.95% | [4] 3.1% | [5] 10.9% | [6] 1.7%

CCCCSCc1nc2nc(Cl)c(Cl)nc2[nH]1
inactive: [1] -18.1% | [2] -37.2% | [3] -23.9% | [4] 1.15% | [5] -44.8% | [6] -9.25%

CC(=O)O[C@]12CCCCC1C1(O)C(O)CCCC[C@H]12 (stereo partly drawn)
inactive: [1] -41.8% | [2] -62.2% | [3] -65.5% | [4] -4.95% | [5] -20.6% | [6] -31.8%

Oc1ccc(Cl)cc1N1CCOCC1
inactive: [1] 9.55% | [2] 24.1% | [3] 13.4% | [4] -15.2% | [5] -19.6% | [6] -15%

O=C(O)c1cc(C(=O)Nc2cccc3ccccc23)c(C(=O)O)cc1C(=O)Nc1cccc2ccccc12
inactive: [1] 14.6% | [2] 24.1% | [3] 17.6% | [4] -5.4% | [5] 6.4% | [6] 22.8%

CCOC(=O)C#Cc1ccc(C#CC(=O)OCC)cc1
inactive: [1] -0.5% | [2] 19.4% | [3] 6.45% | [4] -2.95% | [5] 1.95% | [6] 51%

Cc1ccc(C(=O)c2ccccc2Cc2ccc3ccccc3c2)cc1
inactive: [1] 13.8% | [2] 0.8% | [3] 6.3% | [4] 1.35% | [5] 61.2% | [6] -0.25%

COc1ccc(CC(N)C(=O)N(C)C2C(CO)OC(n3cnc4c(N(C)C)ncnc43)C2O)cc1 (stereo not drawn)
inactive: [1] 5.3% | [2] -10.8% | [3] -8.7% | [4] -25.7% | [5] 2.3% | [6] -7.45%

Cc1ccc(S(=O)(=O)N/N=C2/CC3CCC2C3)cc1 (stereo not drawn)
inactive: [1] 5% | [2] 1.3% | [3] -19.7% | [4] -9.4% | [5] 17.3% | [6] -15.3%

C(=C\c1ccc(/C=C/c2ccccc2)nn1)/c1ccccc1
inactive: [1] -5.8% | [2] -3.1% | [3] -1.65% | [4] -21.4% | [5] 0.8% | [6] -2.1%

c1ccc(C2Nc3ccccc3C3OCCCC23)cc1 (stereo not drawn)
inactive: [1] 2.35% | [2] -4.3% | [3] 9.8% | [4] -9.4% | [5] -20.6% | [6] 1.7%

CC(=O)C1(N=Nc2ccc(S(N)(=O)=O)cc2)CCOC1=O (stereo not drawn)
inactive: [1] 1.35% | [2] -11.3% | [3] -27.1% | [4] 32.4% | [5] -29.4% | [6] 22.7%

CCNC(=O)C1Cc2ccccc2N(CC)C1 (stereo not drawn)
inactive: [1] -13.4% | [2] -6.65% | [3] -0.75% | [4] -12.2% | [5] -1.9% | [6] 2.75%

Cc1ccc(NC(=O)CC2SC(=Nc3cccc(Cl)c3C)NC2=O)cc1 (stereo not drawn)
inactive: [1] 30.9% | [2] 27.9% | [3] 41.5% | [4] 28.7% | [5] 26.1% | [6] 11%
